Only some compounds are listed: those with a hit (about 1.1% of all), similar ones and a draw of the others.
LAP4-GFP MLPCN: modulators of LAP4-GFP expression in yeast, primary screen, S. cerevisiae, multiplex flow cytometry, MLPCN library. 3 h; median GFP as percent of DMSO wells. 320,000 compounds, 0.34% hits. GFP response vs DMSO, % at 10 µM;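 active = GFP response vs DMSO above a set limit, about the screen mean plus 3 SD, cut at about 150% in these data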
CIT2 TOR yeast: modulators of CIT2-GFP expression in yeast, primary screen, S. cerevisiae, GFP fusion, multiplex flow cytometry, MLPCN library | S. cerevisiae CIT2-GFP strain, 3 h; 100 means same as DMSO wells | GFP response vs DMSO, % at 10 µM | 320,000 compounds, 0.065% hits;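 active = GFP response relative to DMSO above a set limit, near the screen mean plus 3 SD, cut at about 150% in these data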;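 also: ratio of well median GFP fluorescence to mean of DMSO wells on the plate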
AGP1 TOR yeast: modulators of AGP1-GFP expression in yeast TOR pathway, primary screen, cell-based, multiplex flow cytometry, S. cerevisiae, MLPCN library | 3 h; GFP as percent of DMSO wells | GFP response vs DMSO, % at 10 µM | 320,000 compounds, 0.02% hits | AID 2066, 2009;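 active = GFP response relative to DMSO above a set limit, near screen average plus 3 SD, cut at about 150% in these data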;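 also: median GFP channel fluorescence of the gated AGP1 strain per well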
RPL19A TOR yeast: RPL19A-GFP expression modulators in yeast, primary screen, cell-based, S. cerevisiae, multiplex flow cytometry, MLPCN; 330,000 compounds, 0.3% hits; percent response vs DMSO, % at 10 µM; S. cerevisiae RPL19A-GFP strain, 3 h; hits give low values;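 active = percent response vs DMSO below 50%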;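 also: median channel GFP fluorescence of the barcoded RPL19A-GFP strain; ratio of sample median GFP to plate DMSO average so 100% = DMSO; lower means less RPL19A-GFP as with rapamycin TOR inhibition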
MEP2 TOR yeast: modulators of MEP2-GFP levels in yeast, primary screen, S. cerevisiae, multiplex flow cytometry, MLPCN library; 330,000 compounds, 0.51% hits; GFP response vs DMSO, % at 10 µM; S. cerevisiae MEP2-GFP strain, 3 h; 100% = DMSO control level; AID 2016, 2009;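 active = GFP response versus DMSO above a set limit, roughly screen mean plus 3 SD, cut at about 180% in these data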;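 also: median GFP fluorescence of the barcode-gated MEP2-GFP cells per well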
VLA-4 inh: inhibition in human VLA-4 binding assay, primary screen, VLA-4 allosteric modulator project, MLPCN library, flow cytometry, VLA-4 expressing cells; ligand binding flow cytometry; inhibition, % (about 7 µM as worked out from the volumes in the protocol); Integrin alpha-4 (Homo sapiens), P13612; 330,000 compounds, 0.2% hits; in the data active = inhibition above about 50%
Target sequence (P13612 whole entry, looked up): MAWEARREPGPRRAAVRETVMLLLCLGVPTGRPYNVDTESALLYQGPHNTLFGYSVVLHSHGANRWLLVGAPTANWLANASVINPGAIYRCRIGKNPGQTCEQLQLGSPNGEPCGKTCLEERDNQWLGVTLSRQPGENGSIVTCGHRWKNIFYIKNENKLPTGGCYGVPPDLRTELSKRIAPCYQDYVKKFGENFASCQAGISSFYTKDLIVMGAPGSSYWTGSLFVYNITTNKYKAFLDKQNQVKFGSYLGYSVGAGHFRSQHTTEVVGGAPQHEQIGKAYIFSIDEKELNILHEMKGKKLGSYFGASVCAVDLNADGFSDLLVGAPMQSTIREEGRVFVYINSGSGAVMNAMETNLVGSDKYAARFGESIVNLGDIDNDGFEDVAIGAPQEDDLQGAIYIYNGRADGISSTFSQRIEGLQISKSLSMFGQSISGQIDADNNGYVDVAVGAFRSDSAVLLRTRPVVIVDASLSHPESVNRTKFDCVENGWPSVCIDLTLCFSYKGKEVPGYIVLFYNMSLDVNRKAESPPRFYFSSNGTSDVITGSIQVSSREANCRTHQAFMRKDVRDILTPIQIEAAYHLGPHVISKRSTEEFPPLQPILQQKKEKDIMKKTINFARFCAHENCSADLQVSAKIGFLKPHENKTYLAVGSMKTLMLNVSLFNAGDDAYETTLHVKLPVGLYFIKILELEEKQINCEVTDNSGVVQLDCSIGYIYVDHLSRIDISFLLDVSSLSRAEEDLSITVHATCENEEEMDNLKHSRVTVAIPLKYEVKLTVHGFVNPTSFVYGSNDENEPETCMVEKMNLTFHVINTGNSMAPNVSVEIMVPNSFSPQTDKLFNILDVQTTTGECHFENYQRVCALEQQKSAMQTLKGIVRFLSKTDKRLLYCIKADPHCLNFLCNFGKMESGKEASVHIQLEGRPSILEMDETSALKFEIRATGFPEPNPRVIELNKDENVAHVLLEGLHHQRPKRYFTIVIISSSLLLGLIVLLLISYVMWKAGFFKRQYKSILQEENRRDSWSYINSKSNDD
LAP4 cherry2: LAP4-GFP expression modulators in yeast, confirmation, cell-based, second cherry pick, flow cytometry; 590 compounds, 20% hits; S. cerevisiae LAP4-GFP strain, 3 h; GFP response vs DMSO, % at 10 µM; shares compounds with LAP4-GFP MLPCN; AID 2621, 2010;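 active = GFP signal as percent of the solvent control above about 150%, meaning raised reporter expression, limit read from the data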;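 also: ratio of well median GFP fluorescence to plate DMSO mean so 100% = DMSO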
MEP2 cherry2: modulators of MEP2-GFP levels in yeast, confirmation, S. cerevisiae, flow cytometry GFP, second cherry picks. S. cerevisiae MEP2-GFP strain, 3 h. shares compounds with LAP4-GFP MLPCN. GFP response vs DMSO, % at 10 µM. 590 compounds, 10% hits. AID 2622, 2010;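 active = GFP signal above 150% of the solvent control wells, that is a rise of more than half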;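 also: median channel GFP fluorescence of all gated yeast cells per well; ratio of median GFP to plate DMSO average so 100% = DMSO level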
RPL19A-GFP pick2: RPL19A-GFP modulators in TOR pathway yeast, confirmation, cell-based, S. cerevisiae, flow cytometry, second cherry pick; GFP response vs DMSO, % at 10 µM; S. cerevisiae RPL19A-GFP strain, 3 h; hits give low values; 100% means same as DMSO wells; AID 2623, 2010; 590 compounds, 3% hits; shares compounds with LAP4-GFP MLPCN;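 active = under 65% GFP response relative to DMSO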;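 also: median GFP channel fluorescence per well over the all cells gate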
CIT2 GFP CP2: modulators of CIT2-GFP expression in yeast, confirmation, flow cytometry, second cherry pick, single plex. 590 compounds, 8% hits. GFP response vs DMSO, % at 10 µM. shares compounds with LAP4-GFP MLPCN. S. cerevisiae CIT2-GFP strain, 3 h; DMSO control wells read 100%;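 active = GFP response vs DMSO above about 150%, limit read from the data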;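 also: median green fluorescence per well over all gated yeast cells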
AGP1-GFP pick2: AGP1-GFP expression modulators, hit retest, confirmation, cell-based, flow cytometry, S. cerevisiae, cherry pick set 2; shares compounds with LAP4-GFP MLPCN; percent response vs DMSO, % at 10 µM; 590 tested, under 10 active; S. cerevisiae AGP1-GFP strain, 3 h;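 active = over 150 percent of DMSO response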;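 also: median GFP channel fluorescence over all cells without mother daughter split; sample median GFP divided by mean DMSO control so 100% equals DMSO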
s288c autofluor: compound autofluorescence in yeast s288c, dose response, artefact control for yeast TOR pathway GFP screen, s288c strain. fluorescence change (kMESF span) at 33 µM. shares compounds with LAP4-GFP MLPCN. S. cerevisiae s288c, 520 nm autofluorescence, flow cytometry, 3 h; hits give high values; zero means same as solvent-only cells. AID 2757, 2010. 610 tested, under 10 active;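 active = fluorescence span over the dose series, or activity score, above about 33, limit read from the data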
Yeast autofl DR: autofluorescence of compounds in yeast s288c, dose response, artefact control for yeast TOR pathway GFP screen, primary hits, KU SAR, s288c parental; shares compounds with LAP4-GFP MLPCN; S. cerevisiae s288c parental, compound autofluorescence, flow cytometry, 3 h; fluorescence change (span) at 33 µM; 110 tested, under 10 active;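 active = fluorescence change span, or the activity score built from it, above 25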
TORC1 bypass: wild-type yeast growth inhibition sparing TORC1 bypass cells, mechanism study for yeast TOR pathway GFP screen, BY4741 wild type, TORC1 bypass strain. shares compounds with LAP4-GFP MLPCN. S. cerevisiae BY4741 spot growth rating, 48-72 h; hits give low values. growth rating (0-3) at 30 µM. 120 tested, under 10 active;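 active = growth rating at most 1 for wild type yeast while the TORC1 bypass strain still grows fully, rated 3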
Numbers without * were called inactive; ? = inconclusive; nt = no result given; [ ] = remark or other dose.

SMILES	LAP4-GFP MLPCN	CIT2 TOR yeast	AGP1 TOR yeast	RPL19A TOR yeast	MEP2 TOR yeast	VLA-4 inh	LAP4 cherry2	MEP2 cherry2	RPL19A-GFP pick2	CIT2 GFP CP2	AGP1-GFP pick2	others
CNC(=O)C1CC(=O)N(c2ccc(OCC(=O)Nc3ccc(OC)cc3)cc2)C1 (stereo not drawn)	96.5	88.3	92.7	92.9	93.4	-1.8	nt	nt	nt	nt	nt
O=C(Oc1cccc2cccnc12)c1ccc(Br)o1	102.9	103.5	105.5	101.2	102.8	1.8	102.2	99.6	100.0	101.5	100.2	s288c autofluor=0.21
CCCCC1OC23CCCCC2C(C#N)(C(=N)O3)C1(C#N)C#N (stereo not drawn)	96.6	92.8	70.2	63.5	189.3*	6.3	nt	nt	nt	nt	nt	s288c autofluor=0.31
O=C(COC(=O)c1c[nH]c2ccccc12)Nc1ccc([N+](=O)[O-])cc1	100.2	98.2	99.2	95.3	96.3	2.1	nt	nt	nt	nt	nt
O=C1N(c2ccccc2C(F)(F)F)OC1(Cc1ccccc1)c1ccccc1 (stereo not drawn)	93.8	100.8	96.5	95.7	98.5	-5.7	111.5	106.5	109.3	112.0	102.8	s288c autofluor=0
N#Cc1ccc(-c2nc3ccc(Br)cc3c(=O)n2O)cc1	131.2	79.9	87.5	85.2	96.1	-2.5	nt	nt	nt	nt	nt
Cc1cc(C)c(S(=O)(=O)ON2C(=O)c3ccccc3C2=O)cc1C	170.8*	76.2	75.2	70.3	108.6	21.6	nt	nt	nt	nt	nt	s288c autofluor=2.24
COC(=O)c1cc2n(n1)CCN(Cc1cccc(OC)c1)C2=O	91.9	96.3	103.3	104.9	104.0	7.8	nt	nt	nt	nt	nt
Cn1cc(CN2CCC(n3nccc3NC(=O)CCOc3ccccc3)CC2)cn1	99.9	95.5	97.5	101.7	97.9	-108.4	nt	nt	nt	nt	nt
Cc1csc(Nc2cccc3ccccc23)n1	98.1	96.6	91.0	100.2	95.7	-0.8	nt	nt	nt	nt	nt
CC(=O)c1ccc(N2CCN(C(=O)c3ccc(Br)cc3)CC2)c(F)c1	161.7*	89.7	121.2	103.4	110.0	-11.4	nt	nt	nt	nt	nt	s288c autofluor=1.92;Yeast autofl DR=0.52;TORC1 bypass=3
COc1ccc(Cl)cc1C(Nc1cccnc1)c1ccc2cccnc2c1O (stereo not drawn)	191.7*	89.9	106.4	85.1	99.3	11.8	nt	nt	nt	nt	nt	s288c autofluor=1
CCN1C(=O)N[C@@H](c2ccco2)C(C(=O)OC)=C1C	118.8	90.3	84.7	96.8	93.0	6.6	nt	nt	nt	nt	nt
O=C1c2ccccc2C(=O)N1OS(=O)(=O)c1ccc(F)cc1	157.5*	100.8	93.1	98.8	102.4	11.2	nt	nt	nt	nt	nt	s288c autofluor=1.62
Nc1ccc(O)c2ccccc12	94.8	?	22.7	50.9	182.8*[may fluoresce violet]	-37.3	nt	nt	nt	nt	nt
Nc1cc(Oc2cccc(Cl)c2)nc(NCc2ccccc2)n1	nt	nt	nt	nt	nt	nt	nt	nt	nt	nt	nt	Yeast autofl DR=0;TORC1 bypass=0
C#CCOCCOCCOCCNc1nc(N2CCN(C(=O)CCCCCCCCCCNC(=O)Cn3cc(CCCCCN)nn3)CC2)nc(N2CCN(C(=O)CCCCCCCCCCNC(=O)Cn3cc(CCCCCN)nn3)CC2)n1	152.2*	73.0	77.9	84.7	85.5	3.4	114.2	131.0	95.2	105.7	105.8
COc1ccc(-n2c(SCC(=O)Nc3ccc(C(=O)O)cc3)nnc2-c2ccccc2)cc1OC	96.8	102.9	101.5	103.9	104.2	8.1	nt	nt	nt	nt	nt
COc1ccc(-n2ncc3c2CC(C)(C)CC3NC(=O)CCN2CCCCC2=O)cc1 (stereo not drawn)	89.2	91.9	96.5	96.2	94.0	18.1	nt	nt	nt	nt	nt
CCc1cc(=O)oc2c(CNCc3ccccc3F)c(O)c(Cl)cc12	87.7	?	?	66.2	228.6*[may fluoresce violet]	1.5	nt	nt	nt	nt	nt
CC1CC(C)CN(C(=O)COC(=O)COc2ccccc2C#N)C1 (stereo not drawn)	102.8	95.6	102.6	106.3	105.6	1.8	nt	nt	nt	nt	nt
COc1cccc(Nc2nc(N)c([N+](=O)[O-])c(Nc3cccc(F)c3)n2)c1	nt	nt	nt	nt	nt	nt	nt	nt	nt	nt	nt	Yeast autofl DR=0.16;TORC1 bypass=3
O=C(Oc1cccc2cccnc12)c1ccco1	95.3	95.5	94.1	93.8	97.1	-1.9	nt	nt	nt	nt	nt
CCOc1ccc(NC(=O)c2c(OC)cccc2OC)cc1	101.9	97.8	96.5	99.1	106.9	4.1	nt	nt	nt	nt	nt
Cc1cccc(C(=O)Nc2nnc(S(=O)(=O)N(C)Cc3ccco3)s2)c1	112.6	94.1	97.0	95.5	125.6	8.5	nt	nt	nt	nt	nt
C#CCOCCOCCOCCNc1nc(N2CCN(C(=O)CCCCCCCCCCNC(=O)Cn3cc(CCCCCN)nn3)CC2)nc(N2CCN(C(=O)CCCCCCCCCCNC(=O)[C@H]([C@@H](C)CC)n3cc(CCCCN=C(N)N)nn3)CC2)n1	151.1*	77.5	76.8	85.7	80.6	-12.1	114.2	132.8	95.9	116.8	105.8
